Values joined by “and” are separate entries in the source; they are usually repeats but may differ in a detail not shown here. Equal entries are not always repeated. Inconclusive results are not listed. Active and inactive are the calls of the source. Unless noted, calls come from the whole dose curve; as a rule, active = well fitted curve in the direction sought with a large enough effect; inconclusive = small, poorly fitted or top-dose-only effect, or another doubt; inactive = no such curve, though single readings can be large; an effect the other way counts as inactive or inconclusive.
Legend:
[1] = Cell Viability - Jurkat (AID 426;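 active = dose-dependent loss of cell ATP signal giving a full or clear fitted curve, ranked by lower potency value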;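 note: potency is the fitted concentration of half-maximal effect; cells exposed to compound for 40 hours at 37 °C before ATP read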); conditions: qHTS
How it was run: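 Luminescent ATP read-out (CellTiter-Glo, 20 min at room temperature) after 40 hr compound exposure at 37 °C of Jurkat E6-1 cells, 5000/well. Decreased ATP taken as cytotoxicity; AC50 from standard Hill equation.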

[2] = Cell Viability - HUV-EC-C (AID 542); conditions: HUV-EC-C endothelial cell viability, qHTS; series mostly up to 92.2 µM;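 note: cells exposed to compound for 40 hours; % is set by controls: 0 for no effect and ±100 for the full control effect; nearly all actives have a fitted effect of over 35% in size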
How it was run: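 Luminescent ATP read-out (CellTiter-Glo, 20 min room temperature) after 40 hr compound treatment of HUV-EC-C cells at 37 °C. Concentration-response data fitted with the standard Hill equation to give AC50; tamoxifen and doxorubicin served as positive controls.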

[3] = Cellular Toxicity (caspase-3) Jurkat (AID 655); conditions: Jurkat caspase-3 activation, luminescence; caspase-3 activation: at 92.2 µM (top of the series), DMSO = 0%, tamoxifen = 100%;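 note: cells exposed to compound for 16 h at 37 °C before reading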
How it was run: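 Luminescent Caspase-Glo 3/7 read-out (20 min, room temperature) after 16 h compound treatment at 37 C of 5000 Jurkat cells per well. AC50 derived by Hill-equation fitting, scaled between DMSO basal and 100 uM tamoxifen stimulation.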

[4] = MultiTox-Fluor Cytotoxicity Assay - LYMP1-001 - Dead Cells (AID 946); conditions: LYMP1-001 lymphoblastoid cells, dead-cell protease fluorescence; series mostly up to 92.2 µM;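 note: 0% = DMSO and 100% = tetraoctylammonium bromide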
How it was run: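 LYMP1-001 lymphoblastoid cells (2500/well) treated 16 h at 37 C. Dead-cell protease cleavage of bis-AAF-R110 read at Ex/Em 485/520. Normalized to DMSO and 15 uM tetraoctylammonium bromide; AC50 from Hill fits.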

[5] = Cell Viability - LYMP2-005 (AID 967); conditions: LYMP2-005 lymphoblastoid cell viability; series mostly up to 92.2 µM;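 note: plate controls were DMSO only for no effect and 92 µM tetraoctylammonium bromide control for full effect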
How it was run: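 LYMP2-005 human lymphoblastoid cells (2500/well) were treated with compounds for 24 h at 37 C. Intracellular ATP was then measured by CellTiter-Glo luminescence after 30 min at room temperature. AC50 values came from Hill-equation fits of qHTS concentration-response data.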

[6] = Cell Viability - LYMP2-009 (AID 968); conditions: LYMP2-009 lymphoblastoid cell viability; series mostly up to 92.2 µM;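 note: 0% = DMSO alone and the full-kill end = tetraoctylammonium bromide at 92 µM; nearly all actives have a fitted effect of over 55% in size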
[7] = Cell Viability - LYMP2-011 (AID 969); conditions: LYMP2-011 lymphoblastoid cells viability; series mostly up to 92.2 µM;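 note: cells exposed to compound for 24 hours; 0% = DMSO only and full inhibition = 92 µM tetraoctylammonium bromide; nearly all actives have a fitted effect of over 60% in size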
How it was run: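 Luminescent ATP read-out (CellTiter-Glo, 30 min RT) after 24 hr compound exposure at 37 C in human lymphoblastoid cells, 2500 cells/well. Decreasing ATP indicates cytotoxicity; AC50 from standard Hill fit.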

[8] = Cell Viability - LYMP2-013 (AID 970); conditions: LYMP2-013 lymphoblastoid cells viability; series mostly up to 92.2 µM;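 note: 0% = DMSO only and full inhibition = tetraoctylammonium bromide control; nearly all actives have a fitted effect of over 55% in size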
How it was run: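 CellTiter-Glo luminescence (cellular ATP) read after 30 min at RT. Cells: human lymphoblastoid line, 2500/well, 24 hr compound exposure at 37 C. Tetraoctylammonium bromide positive control; AC50 via standard Hill fit of qHTS titrations.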

[9] = Cell Viability - LYMP2-002 (AID 977); conditions: LYMP2-002 lymphoblastoid cell viability, qHTS; series mostly up to 92.2 µM;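 note: plate controls were DMSO only for no effect and 92 µM tetraoctylammonium bromide for full effect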
How it was run: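 In this qHTS viability screen, 2500 human lymphoblastoid cells per well receive compound for 24 hr at 37 C, and luciferase-based ATP luminescence gives the viability signal. Tetraoctylammonium bromide serves as positive control.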

[10] = Cell Viability - LYMP2-008 (AID 980); conditions: LYMP2-008 lymphoblastoid cell viability, qHTS; series mostly up to 92.2 µM; note: % is set by controls: 0 for no effect and ±100 for the full control effect; nearly all actives have a fitted effect of over 60% in size
How it was run: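 Luminescent ATP read-out (CellTiter-Glo, 30 min RT) after 24 hr compound exposure at 37 C of human lymphoblastoid cells in complete medium. Decrease in ATP taken as cytotoxicity; AC50 derived by standard Hill fit of qHTS concentration-response data.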

[11] = Cell Viability - LYMP2-024 (AID 988); conditions: LYMP2-024 lymphoblastoid cell viability; series mostly up to 92.2 µM;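 note: plate controls were DMSO only for no effect and 92 µM tetraoctylammonium bromide for full effect; nearly all actives have a fitted effect of over 60% in size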
How it was run: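 ATP-based luminescence (CellTiter-Glo, 30 min RT) after 24 h compound exposure at 37 C of 2500 lymphoblastoid cells/well; decrease in ATP taken as cytotoxicity. qHTS concentration-response fitted to standard Hill equation for AC50.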

[12] = Cell Viability - LYMP2-026 (AID 989); conditions: LYMP2-026 lymphoblastoid cell viability, qHTS; series mostly up to 92.2 µM; note: % is set by controls: 0 for no effect and ±100 for the full control effect; nearly all actives have a fitted effect of over 50% in size
How it was run: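 qHTS cytotoxicity: 2500 cells/well, 5 hr 37 C, compound 24 hr 37 C, CellTiter-Glo 30 min RT, luminescence. Tetraoctylammonium bromide positive control. AC50 via standard Hill fit.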

[13] = molecular target: Tumor necrosis factor (Homo sapiens) (UniProt P01375); experiment: qHTS assay to identify small molecules that stimulate Tumor Necrosis Factor-alpha (TNF-alpha) secretion (AID 651757; active = well fitted curve in the direction sought with a large enough effect in the signal ratio; the % refers to the signal ratio; note: 0% is about no effect); conditions: Human cells, HTRF 665/615 ratio; series mostly up to 92.2 µM
Sequence of Tumor necrosis factor (Homo sapiens) (P01375 whole entry, looked up): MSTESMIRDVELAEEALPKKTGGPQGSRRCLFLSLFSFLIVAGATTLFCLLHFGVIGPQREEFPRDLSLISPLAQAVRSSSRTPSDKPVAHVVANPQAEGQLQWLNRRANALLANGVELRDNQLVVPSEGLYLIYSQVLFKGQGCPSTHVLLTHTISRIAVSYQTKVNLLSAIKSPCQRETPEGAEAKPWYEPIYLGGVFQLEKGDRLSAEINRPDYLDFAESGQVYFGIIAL
How it was run: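 THP-1 cells, 3000/well; compound 17 hrs, 37 C; add cryptate/XL665 anti-TNF-alpha antibody pair; 3 hr RT; TR-FRET (HTRF) read of secreted TNF-alpha. Quantitative HTS format.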

[14] = qHTS assay for small molecule agonists of the antioxidant response element (ARE) signaling pathway measured by Nrf2-dependant transcriptional activity (AID 720636; active = well fitted curve in the direction sought with a large enough effect in the repeat runs; an effect the other way counts as inactive or inconclusive;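 note: HepG2 cells with an ARE-driven luciferase reporter; % of control where 0% means no effect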); conditions: ARE-luc HepG2, Nrf2 luciferase reporter, 16 h; series mostly up to 92.4 µM
How it was run: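 In HepG2 cells engineered with an Nrf2-responsive luciferase gene, ARE induction was quantified as luminescence after 16 hr compound treatment at 37 C.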

[15] = molecular target: Nuclear receptor subfamily 1 group I member 2 (Rattus norvegicus) (UniProt Q9R1A7); experiment: qHTS assay for small molecule activators of the rat pregnane X receptor (rPXR) signaling pathway (AID 651751; call rule not given here; note: 0% is about no effect); conditions: rPXR reporter cells, luciferase (One-Glo), 24 h
Sequence of Nuclear receptor subfamily 1 group I member 2 (Rattus norvegicus) (Q9R1A7 whole entry, looked up): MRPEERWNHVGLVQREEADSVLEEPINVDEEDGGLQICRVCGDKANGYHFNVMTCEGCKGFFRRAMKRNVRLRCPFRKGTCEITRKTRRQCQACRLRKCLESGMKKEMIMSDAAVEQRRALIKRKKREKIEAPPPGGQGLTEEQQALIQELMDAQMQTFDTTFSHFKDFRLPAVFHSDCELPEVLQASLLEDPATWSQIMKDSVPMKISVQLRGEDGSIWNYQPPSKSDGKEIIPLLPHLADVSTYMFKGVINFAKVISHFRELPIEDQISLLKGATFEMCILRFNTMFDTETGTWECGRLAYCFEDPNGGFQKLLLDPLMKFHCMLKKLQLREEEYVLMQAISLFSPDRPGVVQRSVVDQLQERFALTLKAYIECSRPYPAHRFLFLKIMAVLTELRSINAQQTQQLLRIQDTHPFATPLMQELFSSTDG

[16] = qHTS assay for small molecule activators of the human pregnane X receptor (PXR) signaling pathway (AID 720659; call rule not given here; note: 0% is about no effect); conditions: DPX-2 HepG2 CYP3A4-luciferase, 24 h; series mostly up to 92.3 µM
[17] = MultiTox-Fluor Cytotoxicity Assay - LYMP1-001 - Live Cells (AID 947); conditions: LYMP1-001 lymphoblastoid cells, live-cell protease fluorescence viability; series mostly up to 92.2 µM;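 note: 0% = DMSO only and full inhibition = tetraoctylammonium bromide control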
[18] = Cell Viability - LYMP1-002 - Assay at 16 hr (AID 948); conditions: LYMP1-002 lymphoblastoid cell viability; series mostly up to 92.2 µM;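 note: 0% = DMSO alone and full effect = 92 µM tetraoctylammonium bromide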
How it was run: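 ATP luminescence (CellTiter-Glo) was measured after 16 hr compound exposure at 37 C of 2500 lymphoblastoid LYMP1-002 cells per well. Concentration-response curves were fitted with the Hill equation to give AC50.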

[19] = Cell Viability - LYMP2-003 (AID 965); conditions: LYMP2-003 lymphoblastoid cell viability; series mostly up to 92.2 µM;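 note: cells exposed to compounds for 24 h before reading; 0% = DMSO only and full effect = 92 µM tetraoctylammonium bromide; nearly all actives have a fitted effect of over 50% in size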
How it was run: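 CellTiter-Glo luminescence quantified ATP loss after 24 h compound treatment of LYMP2-003 lymphoblastoid cells at 37 C. Titration series were fitted with the standard Hill equation to give AC50.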

[20] = MultiTox-Fluor Cytotoxicity Assay - LYMP1-003 - Dead Cells (AID 961); conditions: LYMP1-003 lymphoblastoid cells, dead-cell protease fluorescence; series mostly up to 92.2 µM;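 note: 0% = DMSO and 100% = tetraoctylammonium bromide; nearly all actives have a fitted effect of over 70% in size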
How it was run: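 LYMP1-003 human lymphoblastoid cells (2500/well) exposed to compound 16 h at 37 C in complete medium; dead-cell protease read with bis-AAF-R110 fluorescence (Ex/Em 485/520) after 60 min at room temperature. Normalized to DMSO and 15 uM tetraoctylammonium bromide; AC50 from Hill fit.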

CC(C)C#N
inactive: Potency [1] > 92 µM | Potency [2] | caspase-3 activation [3] -1.09% | outcome [4] | Potency [5] | Potency [6] | Potency [7] | Potency [8] | Potency [9] | Potency [10] | Potency [11] | Potency [12] | outcome [13] | Potency [14] | max response [15] 3.94% | outcome [16]

Cc1ccc2c(c1N)C(=O)c1ccccc1C2=O
inactive: Potency [1] > 92 µM | caspase-3 activation [3] -9.07% | outcome [4] | outcome [17] | outcome [18] | Potency [19] | Potency [5] | Potency [6] | Potency [7] | Potency [8] | Potency [9] | Potency [10] | Potency [11] | Potency [12]

Cc1cccc(C)c1N
inactive: Potency [1] > 92 µM | Potency [2] | outcome [4] | outcome [17] | outcome [18] | Potency [20] | Potency [19] | Potency [5] | Potency [6] | Potency [7] | Potency [8] | Potency [9] | Potency [10] | Potency [11] | Potency [12] | outcome [13] | Potency [14] | max response [15] 0.51% | outcome [16]

O=C(O)c1cc(Cl)ccc1Cl
inactive: Potency [1] > 92 µM | Potency [2] | caspase-3 activation [3] 0.232% | outcome [4] | outcome [17] | outcome [18] | Potency [20] | Potency [5] | Potency [6] | Potency [7] | Potency [8] | Potency [9] | Potency [10] | Potency [11] | Potency [12] | outcome [13] | Potency [14] | max response [15] -1.07% | outcome [16]

O=[N+]([O-])c1c(Cl)c(Cl)c(Cl)c(Cl)c1Cl
inactive: Potency [1] > 92 µM | Potency [2] | caspase-3 activation [3] 0.645% | outcome [17] | outcome [18] | Potency [20] | Potency [19] | Potency [5] | Potency [6] | Potency [8] | Potency [10] | Potency [11] | outcome [13] | Potency [14] | max response [15] -3.78% and 1.81% | outcome [16]

Nc1ccc([N+](=O)[O-])cc1[N+](=O)[O-]
inactive: Potency [1] > 92 µM | Potency [2] | caspase-3 activation [3] 1.67% | outcome [4] | outcome [17] | Potency [20] | Potency [5] | Potency [6] | Potency [7] | Potency [8] | Potency [9] | Potency [10] | outcome [13] | Potency [14] | outcome [16]

Cl/C=C/Cl
inactive: Potency [1] > 92 µM | Potency [2] | caspase-3 activation [3] -1.85% | outcome [4] | outcome [17] | outcome [18] | Potency [20] | Potency [19] | Potency [5] | Potency [6] | Potency [7] | Potency [8] | Potency [9] | Potency [10] | Potency [11] | Potency [12] | outcome [13] | Potency [14] | max response [15] -3.34% | outcome [16]

c1ccc(Nc2ccc(Nc3ccccc3)cc2)cc1
inactive: Potency [1] > 92 µM | Potency [2] | caspase-3 activation [3] 8.77% | outcome [17] | outcome [18] | Potency [20] | Potency [19] | Potency [5] | Potency [7] | Potency [8] | Potency [9] | Potency [12]

Nc1c(Cl)cc([N+](=O)[O-])cc1Cl
inactive: Potency [1] > 92 µM | Potency [2] | caspase-3 activation [3] 3.21% | outcome [4] | outcome [17] | outcome [18] | Potency [19] | Potency [5] | Potency [6] | Potency [7] | Potency [8] | Potency [9] | Potency [10] | outcome [13] | Potency [14] | outcome [16]

Oc1cc(Cl)ccc1Cl
inactive: Potency [1] > 92 µM | caspase-3 activation [3] 1.27% | outcome [17] | outcome [18] | Potency [20] | Potency [19] | Potency [5] | Potency [6] | Potency [7] | Potency [8] | Potency [9] | Potency [10] | Potency [11] | Potency [12] | outcome [13] | max response [15] -2.5% and -2.48% | outcome [16]

CN=C=O
inactive: Potency [1] > 92 µM | Potency [2] | caspase-3 activation [3] -0.0583% | outcome [4] | Potency [20] | Potency [6] | Potency [9] | Potency [10] | Potency [11] | Potency [12] | Potency [14] | max response [15] 8.83% | outcome [16]

CCCCC(=O)Cl
inactive: Potency [1] > 92 µM | Potency [2] | caspase-3 activation [3] 1.28% | outcome [4] | outcome [17] | outcome [18] | Potency [20] | Potency [19] | Potency [5] | Potency [6] | Potency [7] | Potency [8] | Potency [9] | Potency [10] | Potency [11] | Potency [12] | outcome [13] | max response [15] 6.67% | outcome [16]

Nc1ccc(Oc2ccc(N)cc2)cc1
inactive: Potency [1] > 92 µM | caspase-3 activation [3] 3.63% | outcome [4] | outcome [18] | Potency [20] | Potency [19] | Potency [5] | Potency [6] | Potency [7] | Potency [8] | Potency [9] | Potency [11] | Potency [12] | Potency [14] | max response [15] 6.46% and 5.6% | outcome [16]

CCCCCc1cc(O)cc(O)c1
inactive: Potency [1] > 92 µM | Potency [2] | caspase-3 activation [3] 1.33% | outcome [4] | outcome [17] | outcome [18] | Potency [19] | Potency [6] | Potency [7] | Potency [8] | Potency [9] | Potency [10] | Potency [11] | Potency [12] | outcome [13] | Potency [14] | max response [15] -1.86% | outcome [16]

CC(C)CC(C)N (configuration not stated)
inactive: Potency [1] > 92 µM | Potency [2] | caspase-3 activation [3] 1.95% | outcome [17] | outcome [18] | Potency [20] | Potency [19] | Potency [5] | Potency [7] | Potency [8] | Potency [9] | Potency [10] | Potency [11] | Potency [12] | Potency [14] | max response [15] 0.275% | outcome [16]

Source: PubChem BioAssay (NCATS)
